# Measured values reported in the supplement of paper PMC10849652.
# Targets with a hit are over-represented here; the source holds about 8,800 in all. About 0.5% of all pairs of compound and target were hits.
# Experiments:
# Experiment in all cases: log2 fold change, soluble protein after heating vs DMSO (PISA); higher = thermal stabilisation; K562 lysate, 10 uM; active = over 0.2 and 3.5 SD of the protein, either way, in both replicates (recomputed)
# [1] = compound: CS(=O)(=O)CCNCc1ccc(-c2ccc3ncnc(Nc4ccc(OCc5cccc(F)c5)c(Cl)c4)c3c2)o1 [lapatinib]
# In short: (§1)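 Log-two fold change in thermal stability relative to solvent controls is reported from duplicates. For each sample, crude K562 extract from dounce-homogenised pellets in PBS pH 7.4 with 1 mM MgCl2, at 1 mg/mL protein, was treated with 10 μM compound for 30 min. Aliquots heated for 3 min across 48°C-58°C were pooled, brought to 0.5% NP-40 at 4°C and cleared at 21,000xg for 90 min. The supernatant was quantified by TMTpro 16plex LC-MS/MS with channel sums equalised.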
# [2] = compound: CS(=O)(=O)N1CCN(Cc2cc3nc(-c4cccc5[nH]ncc45)nc(N4CCOCC4)c3s2)CC1 [pictilisib]
# In short: as §1
# [3] = compound: C[C@@H](Oc1cc(-c2cnn(C3CCNCC3)c2)cnc1N)c1c(Cl)ccc(F)c1Cl [crizotinib]
# In short: as §1
# [4] = compound: C[C@H](C1=CC=C(C=C1)C(=O)NC2=C3C=CNC3=NC=C2)N
# In short: as §1
# [5] = compound: C[C@H](Nc1ncnc2nc[nH]c12)c1cc2cccc(Cl)c2c(=O)n1-c1ccccc1 [duvelisib]
# In short: as §1
# [6] = compound: Cc1cc(Nc2cc(CN3CCOCC3)c3nc(C)c(Cc4ccc(Cl)cc4F)n3n2)n[nH]1 [gandotinib]
# In short: as §1
# [7] = compound: Cc1cc(Nc2cc(N3CCN(C)CC3)nc(Sc3ccc(NC(=O)C4CC4)cc3)n2)n[nH]1 [tozasertib]
# In short: as §1
# [8] = compound: Cc1ccc(-n2nc(C(C)(C)C)cc2NC(=O)Nc2ccc(OCCN3CCOCC3)c3ccccc23)cc1 [doramapimod]
# In short: as §1
# [9] = compound: Cc1ccc(NC(=O)c2ccc(CN3CC[C@H](N(C)C)C3)c(C(F)(F)F)c2)cc1Nc1nccc(-c2cncnc2)n1 [bafetinib]
# In short: as §1
# [10] = compound: Cc1cccc(CC(=O)N2CCc3c2ccc(-c2cn(C)c4ncnc(N)c24)c3F)n1
# In short: as §1
# UniProt O75208, sequence (O75208 whole entry, looked up): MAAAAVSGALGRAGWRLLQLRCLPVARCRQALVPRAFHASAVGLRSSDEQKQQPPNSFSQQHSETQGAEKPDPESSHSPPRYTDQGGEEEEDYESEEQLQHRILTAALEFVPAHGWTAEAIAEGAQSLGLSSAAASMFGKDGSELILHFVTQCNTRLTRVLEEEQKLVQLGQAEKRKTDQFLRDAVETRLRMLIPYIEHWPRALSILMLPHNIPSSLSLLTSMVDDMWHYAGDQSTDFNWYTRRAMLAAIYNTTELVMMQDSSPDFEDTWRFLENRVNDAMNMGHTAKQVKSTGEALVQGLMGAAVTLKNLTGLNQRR
# UniProt P04080, sequence (P04080 whole entry, looked up): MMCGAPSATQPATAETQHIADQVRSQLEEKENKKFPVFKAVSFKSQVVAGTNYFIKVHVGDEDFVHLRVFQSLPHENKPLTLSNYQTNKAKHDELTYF
# UniProt Q96JB2, sequence (Q96JB2 whole entry, looked up): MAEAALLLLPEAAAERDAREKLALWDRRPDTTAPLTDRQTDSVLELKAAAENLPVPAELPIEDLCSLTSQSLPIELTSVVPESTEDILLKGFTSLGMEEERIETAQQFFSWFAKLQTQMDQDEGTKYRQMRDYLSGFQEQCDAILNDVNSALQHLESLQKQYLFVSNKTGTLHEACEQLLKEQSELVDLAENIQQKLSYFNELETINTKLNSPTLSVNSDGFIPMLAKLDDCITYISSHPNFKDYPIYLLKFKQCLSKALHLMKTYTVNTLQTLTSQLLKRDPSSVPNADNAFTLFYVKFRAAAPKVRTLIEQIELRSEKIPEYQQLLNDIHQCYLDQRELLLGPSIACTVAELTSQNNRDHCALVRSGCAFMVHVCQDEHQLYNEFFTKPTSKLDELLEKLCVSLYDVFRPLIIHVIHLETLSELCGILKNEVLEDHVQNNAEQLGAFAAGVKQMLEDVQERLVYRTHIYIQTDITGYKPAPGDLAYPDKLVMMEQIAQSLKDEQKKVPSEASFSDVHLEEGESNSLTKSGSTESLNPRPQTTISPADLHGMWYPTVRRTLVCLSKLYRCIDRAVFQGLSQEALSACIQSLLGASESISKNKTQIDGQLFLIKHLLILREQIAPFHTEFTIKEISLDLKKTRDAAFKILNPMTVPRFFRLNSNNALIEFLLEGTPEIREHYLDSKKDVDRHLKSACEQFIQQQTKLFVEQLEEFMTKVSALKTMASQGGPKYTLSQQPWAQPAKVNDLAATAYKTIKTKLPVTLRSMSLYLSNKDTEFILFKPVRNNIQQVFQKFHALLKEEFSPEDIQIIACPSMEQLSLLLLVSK
# UniProt Q1MSJ5, sequence (Q1MSJ5 whole entry, looked up): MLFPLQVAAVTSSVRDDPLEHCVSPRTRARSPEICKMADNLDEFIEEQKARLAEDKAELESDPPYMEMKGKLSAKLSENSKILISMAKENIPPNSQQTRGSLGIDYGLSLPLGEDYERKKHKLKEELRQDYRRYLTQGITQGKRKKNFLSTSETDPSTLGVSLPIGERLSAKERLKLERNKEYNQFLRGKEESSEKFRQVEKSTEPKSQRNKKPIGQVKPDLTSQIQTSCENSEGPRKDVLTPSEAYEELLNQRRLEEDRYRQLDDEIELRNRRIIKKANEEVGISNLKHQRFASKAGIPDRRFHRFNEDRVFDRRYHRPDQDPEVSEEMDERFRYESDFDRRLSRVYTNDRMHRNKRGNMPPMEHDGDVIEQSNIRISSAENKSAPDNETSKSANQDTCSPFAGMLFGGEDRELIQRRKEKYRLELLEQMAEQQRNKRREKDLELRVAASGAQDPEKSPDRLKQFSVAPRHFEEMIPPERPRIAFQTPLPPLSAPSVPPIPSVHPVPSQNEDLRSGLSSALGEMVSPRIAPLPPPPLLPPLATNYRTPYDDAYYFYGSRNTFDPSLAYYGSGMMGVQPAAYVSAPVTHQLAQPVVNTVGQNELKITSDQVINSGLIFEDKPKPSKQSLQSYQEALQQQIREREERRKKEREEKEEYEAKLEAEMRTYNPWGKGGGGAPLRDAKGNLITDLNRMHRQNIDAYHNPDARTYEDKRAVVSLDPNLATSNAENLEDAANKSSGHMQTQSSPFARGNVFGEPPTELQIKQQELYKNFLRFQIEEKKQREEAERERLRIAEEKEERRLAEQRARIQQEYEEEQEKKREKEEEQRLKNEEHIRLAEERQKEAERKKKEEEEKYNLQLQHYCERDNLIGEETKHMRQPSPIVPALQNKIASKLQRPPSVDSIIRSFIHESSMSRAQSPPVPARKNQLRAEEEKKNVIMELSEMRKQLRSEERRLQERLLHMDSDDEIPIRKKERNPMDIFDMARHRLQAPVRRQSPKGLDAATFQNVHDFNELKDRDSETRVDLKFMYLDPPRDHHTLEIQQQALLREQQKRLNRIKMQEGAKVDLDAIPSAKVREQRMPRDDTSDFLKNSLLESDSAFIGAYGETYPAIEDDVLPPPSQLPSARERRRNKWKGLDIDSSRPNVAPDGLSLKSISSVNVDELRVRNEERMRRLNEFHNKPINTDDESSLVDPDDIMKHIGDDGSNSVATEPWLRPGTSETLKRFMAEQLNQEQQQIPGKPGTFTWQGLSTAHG
# UniProt P09622, sequence (P09622 whole entry, looked up): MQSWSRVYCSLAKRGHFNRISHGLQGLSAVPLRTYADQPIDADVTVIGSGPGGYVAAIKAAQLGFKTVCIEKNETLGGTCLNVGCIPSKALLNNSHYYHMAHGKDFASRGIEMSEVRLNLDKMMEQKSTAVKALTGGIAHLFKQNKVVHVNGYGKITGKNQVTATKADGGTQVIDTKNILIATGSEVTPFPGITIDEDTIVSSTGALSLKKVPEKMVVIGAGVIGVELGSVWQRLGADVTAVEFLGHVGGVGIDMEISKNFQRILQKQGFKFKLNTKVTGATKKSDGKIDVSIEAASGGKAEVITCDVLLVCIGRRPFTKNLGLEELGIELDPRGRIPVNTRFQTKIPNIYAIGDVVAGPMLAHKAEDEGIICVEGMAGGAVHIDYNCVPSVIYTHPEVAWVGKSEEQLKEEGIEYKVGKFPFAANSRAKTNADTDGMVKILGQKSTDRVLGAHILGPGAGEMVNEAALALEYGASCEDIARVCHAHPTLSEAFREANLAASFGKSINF
# UniProt O14757, sequence (O14757 whole entry, looked up): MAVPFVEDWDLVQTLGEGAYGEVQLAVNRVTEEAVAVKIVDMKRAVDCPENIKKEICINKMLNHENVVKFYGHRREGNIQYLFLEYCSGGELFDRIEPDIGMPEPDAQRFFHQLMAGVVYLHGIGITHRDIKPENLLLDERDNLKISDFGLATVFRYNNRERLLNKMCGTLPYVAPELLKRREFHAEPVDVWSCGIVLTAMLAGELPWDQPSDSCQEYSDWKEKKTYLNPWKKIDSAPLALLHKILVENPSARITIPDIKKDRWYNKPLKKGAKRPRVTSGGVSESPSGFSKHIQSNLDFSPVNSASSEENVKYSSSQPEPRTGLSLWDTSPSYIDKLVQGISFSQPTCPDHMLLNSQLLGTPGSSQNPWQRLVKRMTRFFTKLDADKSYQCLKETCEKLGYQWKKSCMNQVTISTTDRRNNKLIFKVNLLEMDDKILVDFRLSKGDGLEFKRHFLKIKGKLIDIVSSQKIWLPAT
# UniProt O75534, sequence (O75534 whole entry, looked up): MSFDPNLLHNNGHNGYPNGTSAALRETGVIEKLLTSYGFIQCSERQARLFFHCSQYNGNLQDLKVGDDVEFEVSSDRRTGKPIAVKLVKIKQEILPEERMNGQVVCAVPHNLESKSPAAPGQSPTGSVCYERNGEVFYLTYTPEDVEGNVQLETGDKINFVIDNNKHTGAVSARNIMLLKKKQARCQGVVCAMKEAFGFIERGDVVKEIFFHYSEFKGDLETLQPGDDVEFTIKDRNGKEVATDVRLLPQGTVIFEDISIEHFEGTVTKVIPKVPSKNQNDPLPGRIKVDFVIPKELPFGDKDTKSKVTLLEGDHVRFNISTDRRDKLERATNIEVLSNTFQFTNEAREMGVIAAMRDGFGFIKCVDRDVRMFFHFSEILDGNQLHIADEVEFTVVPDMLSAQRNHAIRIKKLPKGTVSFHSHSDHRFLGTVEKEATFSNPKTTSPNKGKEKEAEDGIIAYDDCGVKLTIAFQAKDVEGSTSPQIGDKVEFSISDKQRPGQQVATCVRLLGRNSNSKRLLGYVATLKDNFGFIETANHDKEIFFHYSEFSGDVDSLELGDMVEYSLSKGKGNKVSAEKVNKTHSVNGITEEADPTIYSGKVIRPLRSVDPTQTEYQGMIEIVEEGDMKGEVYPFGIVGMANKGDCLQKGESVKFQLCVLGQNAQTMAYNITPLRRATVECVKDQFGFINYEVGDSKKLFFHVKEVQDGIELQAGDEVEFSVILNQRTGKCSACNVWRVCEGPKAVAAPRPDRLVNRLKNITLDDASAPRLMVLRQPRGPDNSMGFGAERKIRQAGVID
# UniProt P99999, sequence (P99999 whole entry, looked up): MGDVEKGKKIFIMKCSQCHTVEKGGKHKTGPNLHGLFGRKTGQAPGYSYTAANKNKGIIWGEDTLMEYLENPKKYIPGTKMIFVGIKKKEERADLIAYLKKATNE
# UniProt Q9NRF8, sequence (Q9NRF8 whole entry, looked up): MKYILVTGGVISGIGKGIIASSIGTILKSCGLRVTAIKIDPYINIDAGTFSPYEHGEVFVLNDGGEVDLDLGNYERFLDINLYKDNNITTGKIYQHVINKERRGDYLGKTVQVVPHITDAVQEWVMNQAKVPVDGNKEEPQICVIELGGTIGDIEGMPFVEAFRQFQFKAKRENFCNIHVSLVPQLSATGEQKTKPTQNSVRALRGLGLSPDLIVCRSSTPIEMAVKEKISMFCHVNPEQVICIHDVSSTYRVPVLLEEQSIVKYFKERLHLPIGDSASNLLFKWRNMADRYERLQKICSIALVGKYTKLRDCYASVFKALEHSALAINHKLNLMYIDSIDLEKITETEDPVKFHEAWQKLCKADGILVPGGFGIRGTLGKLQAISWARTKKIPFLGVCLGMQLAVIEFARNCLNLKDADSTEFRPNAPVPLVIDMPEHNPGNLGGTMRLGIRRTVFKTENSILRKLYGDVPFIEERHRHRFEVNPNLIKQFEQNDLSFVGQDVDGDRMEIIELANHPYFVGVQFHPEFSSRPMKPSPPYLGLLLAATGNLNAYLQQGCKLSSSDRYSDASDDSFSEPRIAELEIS
Target,log2 fold change [1],log2 fold change [2],log2 fold change [3],log2 fold change [4],log2 fold change [5],log2 fold change [6],log2 fold change [7],log2 fold change [8],log2 fold change [9],log2 fold change [10]
CKS1B (UniProt P61024),0.039 (inactive),0.002 (inactive),0.094 (inactive),0.302 (active),-0.045 (inactive),-0.183 (inactive),0.047 (inactive),0.023 (inactive),0.068 (inactive),-0.324 (active)
DHRS1 (UniProt Q96LJ7),-0.138 (inactive),-0.089 (inactive),-0.014 (inactive),-0.037 (inactive),0.406 (active),0.099 (inactive),-0.281 (inactive),-0.015 (inactive),0.056 (inactive),0.092 (inactive)
COG3 (UniProt Q96JB2),-0.036 (inactive),-0.054 (inactive),-0.062 (inactive),-0.036 (inactive),0.006 (inactive),-0.064 (inactive),0.015 (inactive),0.03 (inactive),0.003 (inactive),0.093 (inactive)
CSNK1D (UniProt P48730),-0.098 (inactive),0.066 (inactive),0.052 (inactive),-0.153 (inactive),0.007 (inactive),0.059 (inactive),0.008 (inactive),-0.011 (inactive),-0.01 (inactive),-0.177 (inactive)
DARS (UniProt P14868),0.002 (inactive),0 (inactive),-0.033 (inactive),-0.036 (inactive),0 (inactive),-0.081 (inactive),0.011 (inactive),0.015 (inactive),-0.011 (inactive),0.008 (inactive)
DNAAF5 (UniProt Q86Y56),-0.03 (inactive),-0.008 (inactive),-0.104 (inactive),0.016 (inactive),0.021 (inactive),-0.147 (inactive),-0.055 (inactive),0.024 (inactive),-0.066 (inactive),0.027 (inactive)
CSTB (UniProt P04080),0.05 (inactive),0.003 (inactive),-0.059 (inactive),-0.235 (inactive),0.025 (inactive),0.147 (inactive),-0.01 (inactive),0.107 (inactive),0.012 (inactive),0.104 (inactive)
CIAO2A (UniProt Q9H5X1),0.007 (inactive),-0.058 (inactive),-0.014 (inactive),0.181 (inactive),-0.01 (inactive),0 (inactive),0.042 (inactive),0.11 (inactive),-0.015 (inactive),-0.276 (active)
CKAP5 (UniProt Q14008),0.001 (inactive),0.013 (inactive),-0.017 (inactive),0.004 (inactive),0.001 (inactive),-0.053 (inactive),0.01 (inactive),0.011 (inactive),0.005 (inactive),0.015 (inactive)
CYP24A1 (UniProt Q07973),-0.099 (inactive),0.015 (inactive),-0.289 (inactive),-0.462 (active),0.077 (inactive),0.235 (inactive),-0.02 (inactive),0.006 (inactive),-0.209 (inactive),0.325 (inactive)
COG2 (UniProt Q14746),-0.009 (inactive),-0.03 (inactive),-0.041 (inactive),-0.025 (inactive),0.025 (inactive),-0.118 (inactive),0.012 (inactive),0.009 (inactive),-0.027 (inactive),0.02 (inactive)
CSDE1 isoform 4 (UniProt O75534),0.001 (inactive),-0.004 (inactive),-0.006 (inactive),0.041 (inactive),-0.015 (inactive),-0.095 (inactive),0.003 (inactive),0.005 (inactive),-0.021 (inactive),-0.017 (inactive)
COASY isoform 2 (UniProt Q13057),-0.01 (inactive),0.021 (inactive),-0.084 (inactive),-0.072 (inactive),0.004 (inactive),0.009 (inactive),-0.022 (inactive),-0.007 (inactive),-0.043 (inactive),0.029 (inactive)
CYCS (UniProt P99999),0.015 (inactive),-0.033 (inactive),0.036 (inactive),-0.054 (inactive),-0.039 (inactive),0.056 (inactive),-0.004 (inactive),-0.029 (inactive),0.06 (inactive),-0.006 (inactive)
CIP2A (UniProt Q8TCG1),-0.02 (inactive),-0.045 (inactive),-0.101 (inactive),-0.049 (inactive),0.012 (inactive),-0.218 (inactive),0 (inactive),0.005 (inactive),-0.047 (inactive),0.103 (inactive)
COQ9 (UniProt O75208),-0.033 (inactive),-0.021 (inactive),0.014 (inactive),0.055 (inactive),-0.052 (inactive),-0.12 (inactive),0.02 (inactive),-0.055 (inactive),0.032 (inactive),0.019 (inactive)
CTPS2 (UniProt Q9NRF8),-0.025 (inactive),-0.018 (inactive),-0.004 (inactive),-0.032 (inactive),0.016 (inactive),-0.002 (inactive),0.009 (inactive),0.021 (inactive),0.077 (inactive),0.003 (inactive)
DNAJC1 (UniProt Q96KC8),-0.057 (inactive),0.013 (inactive),-0.086 (inactive),0.033 (inactive),-0.046 (inactive),-0.262 (active),0.019 (inactive),-0.117 (inactive),0.001 (inactive),-0.064 (inactive)
DHCR7 (UniProt Q9UBM7),-0.092 (inactive),-0.039 (inactive),-0.103 (inactive),-0.024 (inactive),0.067 (inactive),-0.215 (active),-0.01 (inactive),0.002 (inactive),0.024 (inactive),0.013 (inactive)
CTNND1 isoform 3 (UniProt O60716),-0.019 (inactive),-0.047 (inactive),-0.039 (inactive),-0.006 (inactive),0.008 (inactive),-0.001 (inactive),0.002 (inactive),0.007 (inactive),-0.025 (inactive),0.04 (inactive)
DOCK10 (UniProt Q96BY6),-0.025 (inactive),-0.024 (inactive),-0.461 (inactive),-0.641 (active),0.003 (inactive),0.231 (inactive),0 (inactive),0.137 (inactive),-0.226 (inactive),0.379 (inactive)
CMTM3 (UniProt Q96MX0),-0.027 (inactive),0.029 (inactive),-0.069 (inactive),0.023 (inactive),-0.052 (inactive),0.016 (inactive),0.042 (inactive),0.025 (inactive),-0.057 (inactive),-0.059 (inactive)
COG4 (UniProt Q9H9E3),-0.02 (inactive),-0.164 (inactive),-0.088 (inactive),-0.014 (inactive),0.022 (inactive),-0.207 (inactive),0.018 (inactive),0.026 (inactive),0.025 (inactive),0.036 (inactive)
CHEK1 (UniProt O14757),-0.008 (inactive),-0.003 (inactive),-0.021 (inactive),0.174 (inactive),-0.009 (inactive),-0.014 (inactive),0.017 (inactive),0.04 (inactive),-0.025 (inactive),0.015 (inactive)
CUL1 (UniProt Q13616),-0.007 (inactive),0.004 (inactive),0.014 (inactive),-0.007 (inactive),0.015 (inactive),0.03 (inactive),-0.001 (inactive),0.01 (inactive),0.03 (inactive),-0.002 (inactive)
DNAH10 (UniProt Q8IVF4),-0.075 (inactive),0.066 (inactive),-0.136 (inactive),-0.553 (active),0.044 (inactive),0.172 (inactive),-0.024 (inactive),0.076 (inactive),-0.08 (inactive),0.196 (inactive)
CMBL (UniProt Q96DG6),-0.024 (inactive),0.076 (inactive),0.065 (inactive),-0.162 (inactive),0.031 (inactive),0.127 (inactive),0.016 (inactive),-0.021 (inactive),-0.028 (inactive),-0.001 (inactive)
CSPP1 (UniProt Q1MSJ5),-0.103 (inactive),-0.176 (inactive),0.013 (inactive),0.031 (inactive),-0.089 (inactive),0.056 (inactive),-0.04 (inactive),0.018 (inactive),-0.013 (inactive),-0.002 (inactive)
DLD (UniProt P09622),-0.003 (inactive),0.009 (inactive),-0.001 (inactive),-0.067 (inactive),-0.012 (inactive),0.047 (inactive),-0.016 (inactive),-0.001 (inactive),0.005 (inactive),0.012 (inactive)
CSNK2A2 (UniProt P19784),-0.116 (inactive),0.057 (inactive),-0.071 (inactive),0.099 (inactive),-0.02 (inactive),-0.1 (inactive),-0.035 (inactive),-0.015 (inactive),0.009 (inactive),-0.041 (inactive)
